Screening results from PubChem BioAssay.
DUSP3 inh: inhibitors of human VHR1 phosphatase (DUSP3); P51452; recombinant VHR phosphatase, colorimetric substrate read-out; inhibition, % at 20 µM; hit rate 0.7% among 50,000; in the data active means inhibition above about 60%
Target sequence (P51452 whole entry, looked up): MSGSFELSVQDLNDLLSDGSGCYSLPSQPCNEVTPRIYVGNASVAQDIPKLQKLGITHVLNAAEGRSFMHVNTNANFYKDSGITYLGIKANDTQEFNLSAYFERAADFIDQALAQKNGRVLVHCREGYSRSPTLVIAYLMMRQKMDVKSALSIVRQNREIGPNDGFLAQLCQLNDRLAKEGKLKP
Hits are given with their value; i = inactive. The sample as a whole holds a higher share of hits than the screen did.

SMILES	DUSP3 inh
Cc1ccc(C)n1-c1ccc(SCC(=O)O)cc1	91.4
CN(C)c1ccc(/C=C2/C(=O)NN(c3ccc(F)c(Cl)c3)C2=O)cc1Br	i
COc1cccc(NC(=O)C2C3CCC4C(CCC32)C4(Cl)Cl)c1 (stereo not drawn)	i
Cc1c(NC(=O)/C=C\C(=O)O)c(=O)n(-c2ccccc2)n1C	i
CCOC(=O)c1c[nH]c2ccc(Br)cc2c1=O	i
O=C1OC(c2ccc(-c3ccccc3)cc2)c2ccccc21 (stereo not drawn)	i
O=C(Nc1ccc(Cc2ccncc2)cc1)c1cccc(Cl)c1	i
O=C1NC(=S)N(c2cccc(Br)c2)C(=O)/C1=C/c1ccc(Cl)cc1	i
COC(=O)C1C2C(=O)N(c3ccccc3)C(=O)C12c1ccc(Cl)cc1 (stereo not drawn)	i
COC(=O)C1=C(C)N(C)C(C)=C(C(=O)OC)C1c1ccc(OC)c(OC)c1	i
CC1=NN(c2cccc(C(=O)O)c2)C(=O)/C1=C\c1cccs1	i
COc1ccc2c(c1)c(/C=C/c1nc3ccccc3c(=O)n1-c1cccc([N+](=O)[O-])c1)c(C)n2C	i
COc1ccc(C(=O)Nc2ccc(S(=O)(=O)Nc3cc(C)on3)cc2)c(OC)c1	110
C=CCN1C(=O)/C(=C\c2ccc(-c3ccc([N+](=O)[O-])cc3Cl)o2)C(=O)NC1=S	i
N#Cc1c(-c2cccc(Br)c2)c(C#N)c2nc3ccccc3n2c1N	i
COC(=O)C1=C(C)N(C)C(C)=C(C(=O)OC)C1c1cc(OC)c(OC)c(OC)c1	i
N#C/C(=C\c1ccc(-c2ccc(Br)cc2)o1)C(N)=O	i
CCC(=O)N1c2ccccc2NC2=C(C(=O)CC(c3ccccc3)C2)C1c1ccc(F)cc1 (stereo not drawn)	113
COc1c(O)ccc(/C=N/NC(=O)COc2c(Br)cc(Br)cc2Br)c1[N+](=O)[O-]	i
c1ccc(-n2nnnc2SCc2cccc(CSc3nnnn3-c3ccccc3)n2)cc1	i
N#Cc1c(-c2ccc(F)cc2)c(C#N)c2nc3ccccc3n2c1N	i
Cn1/c(=N/N=C/C=C/c2ccco2)sc2ccccc21	114
O=C(Nc1ccccc1C(=O)Nc1ccncc1)c1cccs1	i
COC(=O)c1c(-c2ccc(C(C)(C)C)cc2)csc1N	95
CN(C)c1ccc(C2Nc3ccc(C(=O)c4ccccc4)cc3NC3=C2C(=O)CCC3)cc1 (stereo not drawn)	i
SMILES	DUSP3 inh
CC1CCN(C(=O)CCCOc2ccc(Cl)cc2Cl)CC1	i
O=c1[nH][nH]c(=O)n1/N=C/c1ccccc1O	i
CCOc1ccc(-c2c(C)sc(N)c2C(=O)OC(C)C)cc1	i
O=C(O)/C=C/c1ccc(-c2ccc(Cl)c(Cl)c2)o1	i
O=C(Nc1cccc2ccccc12)C1C2C3CCC(C3)C12 (stereo not drawn)	79
O=C(O)C1C2C=CC(C3CC23)C1C(=O)NCc1ccccc1 (stereo not drawn)	i
O=C1c2ccccc2-c2onc3c(Br)cc(N4CC4)c1c23	i
O=C(Nc1ccccc1)N1CCN(Cc2ccc3c(c2)OCO3)CC1	101.2
CCN1C(=O)/C(=C/c2ccc(N3CCCC3)cc2)C(=O)NC1=S	i
O=C(/C=C/c1ccc(-c2ccccc2[N+](=O)[O-])o1)Nc1ccc(O)c(-c2nc3ccccc3o2)c1	i
O=[N+]([O-])c1cc(C(F)(F)F)ccc1N/N=C/c1ccc2c(c1)OCO2	i
O=C1NC(=S)N(c2cccc(Br)c2)C(=O)/C1=C/c1ccc(-c2ccc(C(=O)O)cc2)o1	i
O=C1C=C(NCCc2c[nH]c3ccccc23)CC(c2ccccc2)C1 (stereo not drawn)	i
Cc1ccc(CCSc2c(Cl)cccc2Cl)cn1	i
O=C1NC(=S)N(c2ccccc2)C(=O)/C1=C/c1ccc(Cl)cc1Cl	i
COC(=O)c1sc(NC(=O)COc2ccc3ccccc3c2)c(C(N)=O)c1C	97
C/C(=C\C(=O)c1ccccc1)Nc1ccccc1O	i
COc1ccc(OCC(=O)Nc2sc3c(c2C(N)=O)CCCC3)cc1	i
CC1=C(C)CC2C(=O)N(c3ccc(Br)cc3)C(=O)C2C1 (stereo not drawn)	i
COc1ccc(C2C3=C(CC(c4ccccc4)CC3=O)Nc3ccccc3N2C(=O)C(C)C)cc1OC (stereo not drawn)	99
Cc1ccc(C)c(S(=O)(=O)Nc2cc(Br)c(O)c3ccccc23)c1	i
Cc1ccc(Cn2c(NC(=O)c3ccccc3)nc3ccccc32)cc1	i
CC(=O)CCc1c(C)[nH]c2ccc(Br)cc2c1=S	i
O=C(CCCOc1ccccc1)Nc1ccc(Cl)cc1	i
Cc1ccc(C(=O)Nc2sc3c(c2C(=O)N2CCCCCC2)CCC(C)C3)cc1 (stereo not drawn)	i
SMILES	DUSP3 inh
O=C(N/N=C/c1ccc(/C=N/NC(=O)c2ccc(Br)cc2)cc1)c1ccc(Br)cc1	i
CCOc1ccccc1NC(=O)c1c(NC(=O)Cc2ccccc2)sc2c1CCCCC2	i
Cc1ccc(C23CC4CC(CC(C(=O)NCc5ccco5)(C4)C2)C3)cc1	i
Nn1c(SCC(=O)c2ccc(Cl)cc2)nc2ccccc2c1=O	i
Cc1ccc(N=C2NC(=O)/C(=C/c3ccc(F)cc3)S2)cc1Cl	i
Cc1ccc(S(=O)(=O)Nc2cc(Sc3ncn[nH]3)c(O)c3ccccc23)cc1	100
COc1ccc(C2CC(=O)C3=C(C2)Nc2ccccc2NC3c2ccc(OC)c(OC)c2)cc1 (stereo not drawn)	i
CC(=O)Oc1cc2ccccc2cc1O	i
O=c1oc(-c2ccc(Cl)c(Cl)c2)nc2ccccc12	i
CCOc1ccccc1NC(=O)c1c(NC(=O)c2ccccc2F)sc2c1CCC(C)C2 (stereo not drawn)	i
CC(C)(C#N)OC(=O)Nc1ccccc1	i
C=CCN1C(=O)/C(=C\c2ccc(-c3ccccc3[N+](=O)[O-])o2)C(=O)NC1=S	87.8
COC(=O)c1c(-c2ccc(Cl)cc2)csc1N	i
CCN1C(=O)/C(=C/c2ccoc2)C(=O)NC1=S	93
Cc1ccc(C)n1-c1ccc(C(=O)O)c(O)c1	97.3
Oc1cccc(/C=N/Nc2nncc(-c3ccccc3)n2)c1	i
Cc1ccc(C)n1-c1cc(C(=O)O)cc(C(=O)O)c1	i
COc1ccc(N2C(=O)NC(=O)/C(=C/c3cccc(O)c3)C2=O)cc1	i
CCOc1ccc(C(=O)Nc2ccc(N3CCOCC3)c(Cl)c2)cc1Cl	i
C=CCOc1ccc(-c2nc3sc4c(c3c(=O)[nH]2)CCCC4)cc1OC	i
O=C1NC(=O)N(c2ccccc2)C(=O)/C1=C\c1cccn1-c1ccc([N+](=O)[O-])cc1	i
Clc1cccc(C=Nc2ccc(N=Cc3cccc(Cl)c3Cl)cc2)c1Cl	i
COc1cc(/C=N/n2cnnc2)ccc1OCCOc1ccc(C(C)(C)C)cc1	i
O=C(N/N=C/c1ccc(-c2ccc(I)cc2)o1)c1ccccn1	i
COc1cc(/C=N/N=c2\sc3ccccc3n2C)ccc1O	i
SMILES	DUSP3 inh
Cc1ccc(C(=O)Nc2sc3c(c2C(=O)N2CCC(C)CC2)CCCC3)cc1	87
O=C1NC(=S)N(c2ccccc2)C(=O)/C1=C/c1cc(Br)c(O)c(Br)c1	i
Cc1ccc(OCC(=O)N2CCN(c3ccc([N+](=O)[O-])cc3)CC2)cc1	i
COC(=O)c1c(C)oc2ccc(OC(=O)N3CCOCC3)cc12	i
COc1ccc(OC)c(NC(=O)CN(c2ccc(Cl)cc2)S(C)(=O)=O)c1	i
O=C1/C(=C/C=C/c2ccccc2)SC(=S)N1CCS(=O)(=O)O	85
O=C1NN(c2ccccc2)C(=O)/C1=C/c1ccc(-c2ccc(F)cc2)o1	i
CCOC(=O)c1c(NC(=O)c2ccoc2C)sc2c1CCC(C)C2 (stereo not drawn)	i
CCCCNCCOc1cc(C)c(Cl)c(C)c1	i
O=c1nc(/C=C/c2ccc(N3CCOCC3)cc2)cc(C(F)(F)F)[nH]1	i
COc1cc(/C=N\NC(=O)COc2ccccc2Cl)cc(OC)c1O	i
